Source: PubChem BioAssay (EPA / NIEHS)
Inconclusive results are not listed. Active and inactive are the calls of the source. Rule for the calls: active = hit-call score of the fitted dose curve at least 0.9, where 1 is the maximum; inconclusive = response in the unintended direction; inactive = score below 0.9.

test: Tanguay_ZF_120hpf_TR_legacy: (Legacy) Oregon State University Tanguay Lab 120 Hour Post-fertilization zebrafish Assay for Touch Response (AID 2283667)
Description: Tanguay_ZF_120hpf_legacy is a whole embryo, multiplexed endpoint assay using zebrafish larvae exposed for 120 hours post fertilization on a 96-well plate.Tanguay_ZF_120hpf_TR_legacy is one of one assay component(s) measured or calculated from the Tanguay_ZF_120hpf_legacy assay. It is designed to make measurements of zebrafish development as detected with brightfield microscopy of developing zebrafish embryos.Data from the assay component Tanguay_ZF_120hpf_TR_legacy was analyzed into 1 assay endpoints. This assay endpoint, Tanguay_ZF_120hpf_TR_legacy, was analyzed in the positive analysis fitting direction relative to DMSO as the negative control and baseline of activity. Using a type of morphology reporter, gain-of-signal activity can be used to understand changes in developmentals as they relate to the whole embryo. To generalize the intended target to other relatable targets, this assay endpoint is annotated to the zebrafish development intended target family, where the subfamily is embryonic functional response.
Zebrafish husbandry: Tropical 5D wild-type adult zebrafish were housed in at an approximate density of 1000 per 100 gallon tank at the Sinnhuber Aquatic Research Laboratory, Oregon State University, Corvallis, OR. Each tank was kept at standard laboratory conditions of 28C on a 14-h light/10-h dark photoperiod in fish water consisting of reverse osmosis water supplemented with a commercially available salt (Instant Ocean). Spawning funnels were placed into the tanks the night prior, and embryos were collected and staged. […] Ten microliters of each row of dilution plate 2 was added to 2 exposure plates. The final DMSO concentration used was 0.64% (vol/vol). Thirty-two embryos were also exposed to 5uM trimethyltin chloride (positive control). Plates were sealed to prevent evaporation and foil covered to reduce light exposure and kept in a 28C incubator. Embryos were statically exposed until 120 hpf. At 24 hpf, embryos were assessed for photomotor response using a custom photomotor response analysis tool (PRAT) and for developmental toxicity endpoints (MO24: mortality at 24 hpf, DP: developmental progression, SM: spontaneous movement, and NC: notochord distortion). At 120 hpf, locomotor activity was measured using Viewpoint Zebralab and assessed for 18 endpoints. Zebrafish acquisition and analysis program (ZAAP), a custom program designed to inventory, acquire, and manage zebrafish data, was used to collect developmental endpoints as either present or absent (i.e., binary responses were recorded). If mortality occurred for an embryo (at either 24 or 120 hpf), the non-mortality endpoints were not measured.

Compound | outcome | AC50
Cc1ccccc1N | inactive | –
CCC(=O)C(CC(C)N(C)C)(c1ccccc1)c1ccccc1 (stereo unspecified) | – | 39 µM (active)
CCOP(=S)(OCC)SCSP(=S)(OCC)OCC | inactive | –
Oc1cccc2cccnc12 | inactive | –
O=C1C2(Cl)C3(Cl)C4(Cl)C(Cl)(Cl)C5(Cl)C3(Cl)C1(Cl)C5(Cl)C24Cl (stereo unspecified) | – | 34.8 µM (active)
CC(C)(c1ccccc1)c1ccc(O)c(C(C)(C)c2ccccc2)c1 | inactive | –
NC(=O)O | inactive | –
CC(=O)[O][Hg][c]1ccccc1 | inactive | –
O=C(Nc1ccc2[nH]ccc2c1)c1cc2cc(F)ccc2n1Cc1cccc(F)c1 | inactive | –
CCN1CCC2(CC1)COc1cc3c(cc12)N(C(=O)c1ccc(-c2ccc(-c4nnc(C)o4)cc2C)cc1)CC3 | inactive | –
C=C(C)C(=O)[O][Sn]([CH2]CCC)([CH2]CCC)[CH2]CCC | inactive | –
O=c1[nH]c(=O)[nH]c(=O)[nH]1 | inactive | –
O=C(O)C(Cl)(Cl)Cl | inactive | –
CCOP(=S)(OCC)Oc1nc(Cl)c(Cl)cc1Cl | inactive | –
COc1cc(-c2ccc(N)c(OC)c2)ccc1N | inactive | –
C=CC(=O)OCCCCCC(C)C | inactive | –
C[C@]12CCC(=O)C[C@@H]1CC[C@@H]1[C@@H]2CC[C@]2(C)[C@@H](O)CC[C@@H]12 | inactive | –
CN(C)N=O | inactive | –
CCC(C)(C)c1ccc(O)c(C(C)(C)CC)c1 | inactive | –
CC(C)(C)c1cc(O)ccc1O | inactive | –
CCCCCCCCc1ccc(O)cc1 | inactive | –
CC12CC1(C)C(=O)N(c1cc(Cl)cc(Cl)c1)C2=O (stereo unspecified) | inactive | –
O=C(O)C(F)(F)C(F)(F)C(F)(F)C(F)(F)C(F)(F)C(F)(F)C(F)(F)C(F)(F)C(F)(F)C(F)(F)F | inactive | –
CC(C)(C)CC(C)(C)c1ccc(O)cc1 | inactive | –
ClC1(Cl)C2(Cl)C3(Cl)C4(Cl)C(Cl)(Cl)C5(Cl)C3(Cl)C1(Cl)C5(Cl)C24Cl (stereo unspecified) | inactive | –
O=C(O)C(F)(F)C(F)(F)C(F)(F)C(F)(F)C(F)(F)C(F)(F)F | inactive | –
